# The list is not random: actives were taken first. Their share in the collection is about 14%.
# USP10 block: human USP10 deubiquitinase inhibition. purified USP10, Ub-rhodamine fluorescence, 60 min. inhibition, % at 20 µM. AID 1645856. hit rate 1.1% among 47,000. Q14694
# USP28 block: blocks human USP28 ubiquitin-rhodamine cleavage; Q96RU2; purified USP28, Ub-rhodamine cleavage fluorescence, 30 min; inhibition, % at 25 µM; hit rate 3% among 47,000; AID 1645857
# USP17 inh: inhibitors of human USP17 deubiquitinase | AID 1645855 | purified USP17, Ub-rhodamine cleavage fluorescence, 3 h | hit rate 6.5% among 47,000 | A8MUK1 | inhibition, % at 50 µM
# USP8 block: inhibitors of human USP8 deubiquitinase. purified USP8, Ub-rhodamine cleavage fluorescence, 30 min. inhibition, % at 20 µM. hit rate 4.2% among 47,000
# USP30 block: blocks human USP30 ubiquitin-rhodamine cleavage. Q70CQ3. purified USP30, Ub-rhodamine cleavage fluorescence. inhibition, % at 25 µM. hit rate 5.3% among 47,000. AID 1645860
# Numbers without * were called inactive; i = inactive. Rule as the data show it: active = inhibition above about 30%; inactive = the rest.
SMILES,USP10 block,USP28 block,USP17 inh,USP8 block,USP30 block
CC(C)N1CC[C@@H]2[C@@H](CO[C@H]2CNC(=O)c2ccno2)C1,0.3,10.1,-8.3,-114.8,2.3
O=C1C=CC(O)C2C1CC13SSC4(CC5C(=O)C=CC(O)C5N4C1=O)C(=O)N23 (configuration not stated),4.4,1.9,-17.1,2.5,60.3*
COCC(C)NC(=O)c1cc2cccnc2n(Cc2ccc(F)cc2)c1=O (configuration not stated),-0.1,19.4,37.8*,-0.6,30.8*
CN1CCCC[C@@H]2N(C(=O)Cn3ccc(=O)[nH]c3=O)CCC[C@@]21C,3.2,11.2,12.2,2.2,30.8*
Cc1cc(C)nc(-n2nc(C)c3c2NC(=O)CSC3c2ccc(O)cc2)n1 (configuration not stated),2.8,-20.7,-42.2,-128.0,-35.1
O=C1N(Cc2ccccc2)c2ccccc2C12CCNCC2,0.1,29.6,-2.8,2.7,7.8
O=C(NC1CCCCC1)C(c1ccc(O)cc1)N(CCN1CCOCC1)C(=O)Cc1c[nH]c2ccccc12 (configuration not stated),-0.4,-2.1,-9.1,-2.3,-24.3
c1ccc(COc2cnc(N3CCNCC3)nc2)cc1,1.9,3.9,2.2,-50.0,24.6
CN1C(=O)[C@@]23C[C@]4([C@@]56C[C@]78SS[C@](CO)(C(=O)N7[C@@H]5Nc5ccccc56)N(C)C8=O)c5ccccc5N[C@@H]4N2C(=O)[C@]1(CO)SS3,3.6,-6.1,-32.2,0.9,67.9*
O=C(O)c1cccc2nc3ccccc3nc12,-0.7,0.3,38.8*,7.7,-10.1
CN1CC[C@@H]2[C@H]1CCCCN2C(=O)COc1ccc(F)cc1,-4.3,-6.7,-29.0,-50.0,-31.7
CO[C@H]1/C=C/C=C\C=C\C[C@H](OC(=O)[C@@H](C)NC(=O)C2CCCCC2)[C@H](C)[C@@H](O)/C(C)=C\CCc2cc(O)cc(c2O)NC(=O)C1,-4.2,-6.7,33.0*,-3.9,-36.0
Cc1nn(Cc2ccccc2)c(Cl)c1C(=O)NC1CCCc2ccccc21 (configuration not stated),3.4,30.6*,55.6*,10.7,34.8*
CS(=O)(=O)c1ccc(C(=O)N(Cc2cccnc2)C2CCN(Cc3cccc(C#N)c3)CC2)cc1,-0.3,-1.5,1.0,-5.4,-3.7
Cc1cc(C)nc(-n2nc(C)c3c2NC(=O)CSC3c2ccc(F)cc2F)n1 (configuration not stated),-4.0,2.1,45.3*,1.6,77.2*
Cc1noc(C)c1CC(=O)N1CCN(CC2CCCO2)CC1 (configuration not stated),-1.2,2.8,5.8,4.2,-6.1
c1cc(-c2nccc(CN3CCCC4(CCCCC4)C3)n2)ccn1,0.0,7.3,13.7,37.0*,24.1
COC(=O)C1=CO[C@@H](C)[C@H]2CN3CCc4c([nH]c5cc(OC)ccc45)[C@@H]3C[C@H]12,-4.9,-220.6,-188.3,-303.6,i
C/C=C1/CN2CC[C@]34C(=C(C(=O)OC)[C@H]1C[C@H]23)Nc1c(O)cccc14,-4.2,-35.1,37.3*,86.5*,-98.6
O=C1NCC2(CCCN(Cc3ccncc3)C2)Oc2ccccc21 (configuration not stated),-2.6,-66.0,-60.3,-4.4,-191.9
